Screening data: PubChem BioAssay, National Center for Advancing Translational Sciences (NCATS)
Compounds with a hit are over-represented: about 3.2% of the library has one in this group of screens.
A549 tox-1 – A549 cytotoxicity, counter-screen for Nrf2 inhibitors. AID 504648. Potency, µM (highest dose often 46 µM), inactives show at the highest dose activity change, negative = cytotoxicity, most hits filed as inhibitors. 0.16% of 390,000 active. A549 ARE-Fluc cells, CellTiter-Fluor viability, 18-24 h; also: potency is read from the fitted curve at half-maximal effect; % is scaled to controls: 0 for no effect and ±100 for the full control effect
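A549 ARE_Fluc cells in 5% FBS OPTI-MEM were exposed to compounds in concentration-response for 18-24 h at 37 deg C. Viability was read by CellTiter-Fluor fluorescence (Ex 405/Em 525) after 30 min, before the luciferase read.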
IL-2 act – activates IL-2 in a cell-based reporter assay; 0.065% of 360,000 active; IL-2 activation reporter assay, cell-based qHTS; stimulated with anti-CD3/CD4/CD28 beads; in transgenic mouse T cells; activation, % (series mostly up to about 46 µM); in the data active = activation above about 50%; inconclusive = mostly about 30% to 49%; also: 0% is about no effect
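Readout: EGFP and DsRed signals by fluorescent plate cytometry. Unstimulated transgenic mouse T cells received compound 60 min before antibody-bead stimulation, then incubated 18 h at 37 degrees C.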
Nrf2 block – inhibitors of Nrf2 signaling; A549 ARE-Fluc reporter, luciferase luminescence, 18-24 h; Potency, µM (doses to about 46 µM), for the others: top-dose activity change, negative = inhibition, hits mostly inhibitors; 2.1% of 360,000 active; AID 504444; also: potency is read from the fitted curve at half-maximal effect; % is scaled to controls: 0 for no effect and ±100 for the full control effect; nearly all actives have a fitted effect of over 60% in size
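Cells were seeded and rested 2 h, then exposed to compounds for 18-24 h. CellTiter-Fluor was read first as a viability measure. BugLite was added 15 min before the final luminescent read of ARE-luciferase activity in A549 cells.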
p53 reactivator – restores transcriptional activity of mutant p53; H1299 p53-A138V BP100-luciferase reporter, luminescence, 24 h; Potency, µM (doses to about 92.2 µM), for the others: top-dose activity change, positive = activation, usual class: activators; 0.063% of 320,000 active; AID 504706; also: potency is read from the fitted curve at half-maximal effect; % of control where 0% means no effect; nearly all actives have a fitted effect of over 45% in size
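p53-null H1299 cells stably carrying temperature-sensitive p53-A138V and a BP100-luciferase reporter were pinned with compounds (4-point, 1:5 series) and held 24 hrs at 37 deg C. Luminescence was read 10 min after detection reagent.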
BRCA1 expr up – activators of BRCA1 expression; MCF7-BRCA1-FFLuc reporter, luminescence, 48 h; response scale: scaled: vehicle 0%, 10 µM genistein 100%; Potency, µM (top dose mostly 46.1 µM), for inactives: at the highest dose activation, actives largely listed as activators; 1.1% of 380,000 active; AID 624202; also: potency is read from the fitted curve at half-maximal effect; nearly all actives have a fitted effect of over 80% in size
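MCF7-BRCA1-FFLuc, 2000 cells/well; 2 h attach, 37 °C/5% CO2; compound 48 h; luciferase substrate 15 min; luminescence end-point. Norm. to genistein 10 microM max activation and DMSO; concentration-response curves fitted.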
Nrf2 activator – activators of Nrf2 (ARE) signaling; AREc32 ARE-luciferase reporter (MCF7-derived line), luminescence, 24 h; Potency, µM (highest dose often 46.1 µM), for the others: at the top dose activation, hits mostly activators; 0.31% of 410,000 active; also: potency is read from the fitted curve at half-maximal effect; % of control where 0% means no effect; nearly all actives have a fitted effect of over 65% in size
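AREc32 cells carrying an ARE-driven firefly luciferase reporter were seeded at 1000 cells/well in OPTI-MEM with 5% FBS, then exposed to compound for 24 hr at 37 deg C. Luminescence was read with Steady-Glo after 30 min at RT.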
FLuc counter 3 – blocks purified firefly luciferase in Nrf2 counterscreen; shares compounds with Nrf2 block; purified firefly luciferase, luminescence inhibition; AID 720522; 4% of 1,400 active; Potency, µM (top dose mostly 57.5 µM), for the others: top-dose activity change, negative = inhibition, hits mostly inhibitors; also: potency is read from the fitted curve at half-maximal effect; % is scaled to controls: 0 for no effect and ±100 for the full control effect; nearly all actives have a fitted effect of over 65% in size
Target sequence (P08659 whole entry, looked up): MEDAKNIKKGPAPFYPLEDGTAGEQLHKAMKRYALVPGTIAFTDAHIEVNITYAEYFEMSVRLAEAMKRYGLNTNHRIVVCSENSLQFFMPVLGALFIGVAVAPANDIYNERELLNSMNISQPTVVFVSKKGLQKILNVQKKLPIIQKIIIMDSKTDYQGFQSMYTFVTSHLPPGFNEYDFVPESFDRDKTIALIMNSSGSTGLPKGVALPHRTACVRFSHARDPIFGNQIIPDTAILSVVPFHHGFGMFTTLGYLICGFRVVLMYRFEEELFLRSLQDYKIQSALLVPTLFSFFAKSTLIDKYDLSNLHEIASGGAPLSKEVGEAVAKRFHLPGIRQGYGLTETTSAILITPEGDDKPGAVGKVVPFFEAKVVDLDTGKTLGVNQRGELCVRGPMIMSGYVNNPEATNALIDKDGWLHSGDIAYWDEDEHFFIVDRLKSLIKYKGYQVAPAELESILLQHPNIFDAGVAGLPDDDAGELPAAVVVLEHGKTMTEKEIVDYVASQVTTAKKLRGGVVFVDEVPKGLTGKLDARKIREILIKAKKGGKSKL
A549 tox-2 – A549 cytotoxicity, Nrf2 inhibitor counterscreen; 2% of 1,400 active; shares compounds with Nrf2 block; Potency, µM (top dose mostly 46.1 µM), for inactives: top-dose activity change, negative = cytotoxicity, actives largely listed as inhibitors; A549 ARE-Fluc cells, cytotoxicity counterscreen;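 also: potency is read from the fitted curve at half-maximal effect; cells exposed to compounds for 18 to 24 hours; % is scaled to controls: 0 for no effect and ±100 for the full control effect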
ARE-Fluc inh – Nrf2 inhibition confirmed, A549 ARE-luciferase; A549 ARE-firefly luciferase reporter, luminescence; shares compounds with Nrf2 block; 74% of 1,400 active; AID 720524; Potency, µM (top dose mostly 46.1 µM), without a hit: at the top dose activity change, negative = inhibition, most hits filed as inhibitors; also: potency is read from the fitted curve at half-maximal effect; % is scaled to controls: 0 for no effect and ±100 for the full control effect; nearly all actives have a fitted effect of over 65% in size
Numbers without * were called inactive; ? = inconclusive; · = no result shown; [ ] = dose if it differs, or a comment. Unless noted, calls follow the shape of the dose curve; as a rule, active = well fitted curve in the direction sought with a large enough effect; inconclusive = small, poorly fitted or top-dose-only effect, or another doubt; inactive = no such curve, though single readings can be large; an effect the other way counts as inactive or inconclusive.

SMILES	A549 tox-1	IL-2 act	Nrf2 block	p53 reactivator	BRCA1 expr up	Nrf2 activator	FLuc counter 3	A549 tox-2	ARE-Fluc inh
CN(C)c1ccc(C(=O)N/N=C/C23CC[C@@H](O)CC2(O)CC[C@@H]2[C@@H]3CCC3(C)C(C4=CC(=O)OC4)CCC23O)cc1 (stereo partly specified)	?	0	5.8µM*	8%	-41%	-5%	1%	?	3.7µM*
COC(COC(N)=O)C1=C(N2CC2)C(=O)C(C)=C(N2CC2)C1=O (stereo unspecified)	10µM*	0	2.1µM*	·	-80%	3%	-2%	-11%	0.058µM*
CCC(=NCCc1c[nH]c2ccccc12)c1c(O)n(-c2ccc(C)cc2)c(=O)[nH]c1=O	?	-1	?	2%	-11%	2%	·	·	·
O=c1[nH]c(=S)n(-c2ccc(Cl)cc2)c(O)c1C=Nc1ccc(N2CCOCC2)cc1	0%	-1	7%	-2%	4%	-1%	·	·	·
CCN(CC)C(=O)c1ccc(NC(=O)Cn2nc(-c3ccc(C)cc3)c3ccccc3c2=O)cc1	-2%	·	12%	·	·	-1%	·	·	·
Cc1ccccc1CN1C(=O)C(C)N=C(c2ccccc2)c2ccccc21 (stereo unspecified)	0%	·	·	·	·	8%	·	·	·
COc1ccc(NC(=O)CSc2nc(-c3ccco3)cc(C(F)(F)F)n2)cc1OC	-11%	·	1.6µM*	·	·	0%	-2%	-8%	2.3µM*
N#Cc1cc2c(nc1SCC(=O)Nc1ccc(Cl)c(C(F)(F)F)c1)C1CCN2CC1	-19%	·	7.3µM*	·	·	0%	-1%	-30%	7.3µM*
O=[N+]([O-])c1ccc(CN2CC=C(c3ccccc3)CC2)cc1	-2%	3	?	12%	-4%	0%	·	·	·
Cc1ccc2c(c1)C(c1ccccc1)=NCC(=O)N2	-1%	0	11%	-81%	0%	0%[9.22 µM]	·	·	·
COc1ccc(NC(=O)CCc2nc(C3=CCN(Cc4cccc(Cl)c4)CC3)no2)cc1OC	0%	·	·	·	-1%	3%	·	·	·
CC1=CC2OC3CC4OC(=O)C=CC=CC(C(C)O)OCC(O)C(C)CC(=O)OCC2(CC1O)C4(C)C31CO1 (stereo unspecified)	·	-1	0.058µM*	·	?	-2%	-13%	·	0.052µM*
c1ccc2c(c1)[IH]c1ccccc1-2	9.2µM*	-1	0.23µM*	·	-79%	-3%	2%	-3%	?
CC(=O)OC1CC[C@]2(C#N)[C@H]3CC[C@]4(C)[C@H](C5C=CC(=O)O5)CCC4(O)C3CCC2(O)C1 (stereo partly specified)	-15%	1	5.2µM*	4%	-47%	-5%	-2%	?	6.5µM*
CC(=NNC(=S)N1CC2CCC(CC2)C1)c1nccs1	?	-7	1.5µM*	·	-86%	6%	19µM*	?	2.9µM*
N#Cc1cc2c(nc1SCC(=O)Nc1ccc(C(F)(F)F)cc1)C1CCN2CC1	-11%	·	8.2µM*	·	·	0%	1%	-3%	12µM*
CCC(=NC(C)c1ccccc1)c1c(O)n(C)c(=O)n(C)c1=O (stereo unspecified)	-16%	-3	5.8µM*	-16%	-68%	3%	2%	-8%	7.3µM*
Cn1cccc1C(=O)OCC(=O)NCc1cccs1	12%	0	?	19%	-4%	3%	·	·	·
Cc1ccc(S(=O)(=O)N2CCC(=O)N(CCOC(=O)Nc3cccc(Cl)c3)CC2)cc1	-15%	-2	?	4%	0%	6%	·	·	·
C=CCc1c(C)nc(C)nc1N/N=C/c1ccc(N(C)C)cc1	-1%	1	?	0%	-81%	2%	·	·	·
CCOc1ccc(-c2cc(C)[n+](CCc3ccc(OC)c(OC)c3)c(-c3ccc(OCC)cc3)c2)cc1	-10%	-5	?	0%	-83%	5%	·	·	·
CC12CC[C@H]3[C@@H](CCC4(O)C[C@H](O)CCC34/C=N/NC(=O)c3ccccc3F)C1(O)CCC2C1=CC(=O)OC1 (stereo partly specified)	-25%	-3	9.2µM*	2%	-4%	4%	-10%	?	12µM*
CCc1ccc(CNC(=O)c2ccc3c(c2)N=C(C)c2cc(C)ccc2S3)cc1	-4%	·	?	·	-69%	-1%	·	·	·
CC(=O)OC1C(O)C(C)OC(OC2C(OC(=O)C3CCC4C(C3)OC3(CC(OC(=O)/C=C/c5ccccc5)C(C)CO3)C43CO3)OC(C)C(O)C2OC(C)=O)C1O (stereo unspecified)	?	-6	0.023µM*	·	?	-1%	-11%	-3%	6.5µM*
CC1OC(OC2CC(O)C3(CO)C4C(O)CC5(C)C(C6=CC(=O)OC6)CCC5(O)C4CCC3(O)C2)C(O)C(O)C1O (stereo unspecified)	?	1	0.058µM*	·	-68%	-5%	0%	?	0.033µM*
SMILES	A549 tox-1	IL-2 act	Nrf2 block	p53 reactivator	BRCA1 expr up	Nrf2 activator	FLuc counter 3	A549 tox-2	ARE-Fluc inh
O=C(c1cccc(C(F)(F)F)c1)C1CCCN(Cc2ccccc2O)C1 (stereo unspecified)	1%	1	-4%	-4%	0%	0%	·	·	·
CCc1nn(CC(=O)N2CCN(Cc3ccc4c(c3)OCO4)CC2)c(=O)c2cc3occc3n12	-11%	-3	?	-12%	-25%	3%	·	·	·
CC1=CC2OC3CC4OC(=O)C=CC=CC(=O)OCCC(C)C(O)C(=O)OCC2(CC1O)C4(C)C31CO1 (stereo unspecified)	·	-8	0.073µM*	·	?	-1%	-11%	·	3.7µM*
C[C@@H]1C[C@@H]([C@H](O)CC2CC(=O)NC(=O)C2)C(=O)[C@@H](C)C1	?	-1	0.58µM*	?	-72%	-3%	-11%	-29%	5.8µM*
CC(=O)OC(C)(C)/C=C/C(=O)C(C)(O)C1[C@H](O)C[C@@]2(C)C3CC=C4C(CC[C@@H](O)C4(C)C)[C@]3(CO)C(=O)C[C@]12C (stereo partly specified)	0.26µM*	-3	0.23µM*	-15%	?	27%	3%	?	0.16µM*
CC12CC(=O)C3C(CCC4CC(=O)C=CC43C)C1CCC2=O (stereo unspecified)	-12%	1	3.3µM*	·	-41%	0%	2%	-15%	2.6µM*
C=C(C)Cn1c(-c2cccc([N+](=O)[O-])c2)n[nH]c1=S	4%	-1	?	0%	-7%	0%	·	·	·
Cc1ccc(S(=O)(=O)Nc2ccc3ncccc3c2[N+](=O)[O-])cc1	-7%	-6	?	·	-18%	17%	·	·	·
O=C(Nc1cccc(Cl)c1)c1cnc2sc(N3CCCC3)nn2c1=O	-1%	·	5.2µM*	·	·	0%	-3%	-11%	4.6µM*
CC(=O)OC1C(=O)OCC23CCC4(C)OC4C2OC2CC(OC(=O)C=CC=CC(=O)OCCC1C)C3(C)C21CO1 (stereo unspecified)	·	-8	0.016µM*	·	?	-1%	3%	·	0.012µM*
